{"source": "PubChem BioAssay (NCATS)", "note": "Calls of active or inactive are those of the source. Calls come from the whole dose curve; as a rule, active = well fitted curve in the direction sought with a large enough effect; inactive = no such curve, though single readings can be large or run the other way.", "data": [{"assay": "qHTS for small molecule inhibitors of Yes1 kinase: Counter Assay (AID 686950);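 note: no kinase present so only ADP-Glo detection of a fixed ADP amount is tested; luminescence from ADP-Glo reporting ADP in a fixed ATP and ADP mixture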", "conditions": "series mostly up to 76.9 µM", "summary_of_the_method": "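ADP-Glo luminescence read after a 60 min room-temperature incubation of compound with an ATP/ADP mix (0.08 mM/0.02 mM) and no kinase, following a 20 min compound preincubation. Signal scaled between ATP+ADP (max) and 0.1 mM ATP-only (min) wells; Tris pH 7.5, Mg2+, DTT.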", "values": [{"smiles": "COc1ccc(COc2cc3oc(=O)c4cc(C(C)O)ccc4c3cc2OC)cc1", "note": "(centres undefined)", "outcome": "inactive"}, {"smiles": "COc1cccc2cc(-c3nc(C4CCC(C(=O)O)CC4)n4ncnc(N)c34)[nH]c12", "note": "(centres undefined)", "outcome": "inactive"}, {"smiles": "Cc1[nH]c(=O)c(C#N)cc1-c1ccc2nccn2c1", "outcome": "inactive"}, {"smiles": "C[C@H](NC(=O)Cc1cc(F)cc(F)c1)C(=O)N[C@@H]1C(=O)N(C)c2ccccc2-c2ccccc21", "outcome": "inactive"}, {"smiles": "COc1ccc(-c2oc3cc(OC)ccc3c2C(=O)c2ccc(C#N)cc2)cc1", "outcome": "inactive"}, {"smiles": "CCn1c(-c2nonc2N)nc2c(C#CC(C)(C)O)ncc(OC[C@H]3CCCNC3)c21", "outcome": "inactive"}, {"smiles": "Cc1cc(-c2ccc(CC(=O)Nc3ccc(-c4cccnc4)cc3)cc2)ccn1", "outcome": "inactive"}, {"smiles": "COc1ccc(C2=N[C@H](c3ccc(Cl)cc3)[C@H](c3ccc(Cl)cc3)N2C(=O)N2CCNC(=O)C2)c(OC(C)C)c1", "outcome": "inactive"}, {"smiles": "CC[C@@H](C)[C@H](NC(=O)[C@H](CC1CCCCC1)NC(=O)c1ccno1)C(=O)N1CCC2(CCc3ccccc32)CC1", "outcome": "inactive"}, {"smiles": "CCOC(=O)N[C@@H]1CC[C@@H]2[C@@H](C1)C[C@H]1C(=O)O[C@H](C)[C@H]1[C@@H]2C=Cc1ccc(-c2cccc(F)c2)cn1", "outcome": "inactive"}, {"smiles": "C/C(=C\\C(=O)Nc1ccccc1C(=O)O)c1ccc2ccccc2c1", "outcome": "inactive"}, {"smiles": "OC(CN1CCC(Cc2ccc(F)cc2)CC1)c1ccc(Cl)cc1", "note": "(centres undefined)", "outcome": "inactive"}, {"smiles": "N#CC[C@H](C1CCCC1)n1cc(-c2ncnc3[nH]ccc23)cn1", "outcome": "inactive"}, {"smiles": "NC(=O)c1ccc(-c2nc(-c3ccc4c(c3)OCO4)c(-c3ccccn3)[nH]2)cc1", "outcome": "inactive"}]}]}
